This note sets out measurements from the supplement of paper PMC6763611.

The first test relates to Plasmodium falciparum NF54. Put plainly: growth inhibition relative to untreated control; higher = more inhibition. To be noted: 5 µM; MM + chorismate end-products (CM screening medium); 72 h. The method in brief: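 In dark 96-well half-area plates, each well held 100 μL of P. falciparum NF54 ring-stage culture at 1% parasitemia and 1% hematocrit. The cultures received a single test-compound dose of 5 μM or 1 μM and were kept at 37 °C for 72 h, in minimal RPMI either plain or enriched with folate (2.2 μM), pABA (7.3 μM), pHBA (7.3 μM), tyrosine (111 μM), phenylalanine (90 μM) and tryptophan. SYBR Green staining gave growth inhibition, expressed against untreated wells, with uninfected erythrocytes serving as the background.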
Regarding `CN1CCN(S(=O)(=O)c2ccc(-c3ccc4c(Nc5ccc6nn[nH]c6c5)ccnc4c3)cc2)CC1`, the growth inhibition came out at 92.9%.

Take `Nc1nccc2ccc(-c3ccc4nccn4c3)cc12`: the growth inhibition worked out at 97.8%.

Consider `Cc1ccc(S(=O)(=O)n2cc(-c3ccnc(N)c3)c3cc(Br)cnc32)cc1`, for which the growth inhibition is 97.8%.

As for `CC[C@@H]([C@H](C)O)n1ncn(-c2ccc(N3CCN(c4ccc(OC[C@@H]5CO[C@@](Cn6cncn6)(c6ccc(F)cc6F)C5)cc4)CC3)cc2)c1=O`, the growth inhibition was found to be 88.9%.

Take `NC(=O)c1cc(Br)ccc1OCCOc1ccccc1`: the growth inhibition stood at 28.6%.

`CC1=Nc2ccc(Cl)cc2C(O)(c2ccc(C)cc2)N1CCN1CCCCC1` (stereo unspecified): the growth inhibition is > 100%.

`O=C(c1[nH]nc2c1CCCC2)N1CCN(Cc2ccc3c(c2)OCO3)CC1`: the growth inhibition is < 0%.

Turning to `CS(=O)(=O)Cc1nc2ccccc2oc1=O`, the growth inhibition was < 0%.

In the case of `CC(=O)OCC1OC([S-])C(OC(C)=O)C(OC(C)=O)C1OC(C)=O.CCP(CC)CC.[Au+]` (stereo unspecified), the growth inhibition turned out to be 87.8%.

On to `Cc1ncc(-c2ccnc(Nc3ccc(S(C)(=O)=O)cc3)n2)n1C(C)C`, for which the growth inhibition was determined as 42.1%.

Take `NCCC(O)C(=O)N[C@@H]1C[C@H](N)[C@@H](OC2O[C@H](CN)[C@@H](O)[C@H](O)[C@H]2O)[C@H](O)C1OC1O[C@H](CO)[C@@H](O)[C@H](N)[C@H]1O` (stereo partly specified): the growth inhibition was < 0%.

Consider `COC(=O)Nc1nc2cc(C(=O)c3ccccc3)ccc2[nH]1`, for which the growth inhibition came to 5.63%.

As for `COc1ccc(-c2nnc3ccc(-c4cccc(C(C)C)c4)cn23)cc1OC`, the growth inhibition was 33.1%.

As to `CN(C(=O)c1cc2c(-c3cncnc3)cccc2[nH]1)c1ccccc1`, the growth inhibition turned out to be 96%.

Take `Cc1noc(C)c1COc1cccc(C(=O)N=c2[nH]cccc2C)c1`: the growth inhibition was < 0%.

Take `O=C(NC1CC1)c1ccc(N2CCOc3ccc(Cl)cc32)s1`: the growth inhibition is 95.1%.

On to `N#CCN(CCCCN1CCN(c2ccc(F)cc2)CC1)C(=O)OCc1ccccc1`, for which the growth inhibition was found to be 32.3%.

For `O=C(Nc1nnc(S)s1)c1cc(Br)ccc1Cl`, the growth inhibition is < 0%.

For `O=C(NC1CCCCC1)N1CCN(Cc2ccc3c(c2)OCO3)CC1`, the growth inhibition was < 0%.

`COc1cc(Br)cc2cc(C(=O)Nc3cccc(C(F)(F)F)c3)c(=O)oc12`: the growth inhibition worked out at 21.7%.

`Cc1c[nH]c(CCNC(=O)c2cc(-c3ccc(Cl)cc3)cs2)n1`: the growth inhibition is 97.3%.

As to `COc1cc(OC)cc(C(=O)NCC2Cc3cc(Cl)cc(-c4ccncc4)c3O2)c1` (stereo unspecified), the growth inhibition worked out at 93%.

Take `CC(=O)N1CCc2cc3nc(C)cc(C)c3cc21`: the growth inhibition stood at 38.1%.

On to `Cc1cc(C(=O)Nc2ccc(-c3ccccc3)cc2)no1`, for which the growth inhibition stood at 84.6%.

Regarding `CC(=O)NC[C@@H]1CN(c2ccc(N3CCOCC3)c(F)c2)C(=O)O1`, the growth inhibition was < 0%.

On to `CS(=O)(=O)N1CCC(Cn2nc(Cc3cccc4ccccc34)c3c(N)ncnc32)CC1`, for which the growth inhibition was determined as 42.7%.

In the case of `COc1ccc(-c2nc(-c3cccc(NC(=O)Cc4ccc(F)cc4)c3)no2)cc1OC`, the growth inhibition was determined as 91.6%.

`Cc1nn(C(=O)Nc2cccc(C(F)(F)F)c2)c(C)c1Sc1ncccn1`: the growth inhibition was 80.1%.

Turning to `O=C1[C@@H](Oc2ccccc2)[C@@H](c2ccc(Cl)cc2)N1CCn1cnc2c(NCc3ccccc3)ncnc21`, the growth inhibition was < 0%.

As for `CC(C(=O)N1CCCC1)N1CCN(S(=O)(=O)c2ccc(C(C)(C)C)cc2)CC1` (stereo unspecified), the growth inhibition stood at 67.3%.

As for `NC(=O)c1cc(-c2ccsc2)ccc1OCCOc1ccccc1`, the growth inhibition stood at 4.73%.

For `CC(=O)NCC1CN(c2ccc(-c3ccc(CNCc4cn[nH]n4)cc3)c(F)c2)C(=O)O1` (stereo unspecified), the growth inhibition worked out at 34.6%.

In the case of `Nc1cccnc1Nc1ccc(Cl)cc1`, the growth inhibition worked out at 47.3%.

For the molecule `Cc1ccc(C(=O)Nc2ccc(S(=O)(=O)O)c3cc(S(=O)(=O)O)cc(S(=O)(=O)O)c23)cc1NC(=O)c1cccc(NC(=O)Nc2cccc(C(=O)Nc3cc(C(=O)Nc4ccc(S(=O)(=O)O)c5cc(S(=O)(=O)O)cc(S(=O)(=O)O)c45)ccc3C)c2)c1`, the growth inhibition was < 0%.

`COc1ccc(-c2nn(C(C)C)c3ncnc(N)c23)cc1OC`: the growth inhibition turned out to be 97.3%.

As to `O=C(CN1CCOCC1)Nc1ccc2ncnc(Nc3ccc(OCc4cccc(F)c4)c(Cl)c3)c2c1`, the growth inhibition came to 94.7%.

`c1ccc(Oc2ccc(-c3cc(CN4CCOCC4)[nH]n3)cc2)cc1`: the growth inhibition is < 0%.

In the case of `Clc1ccc(CCNc2cc(-c3ccccc3)nc3ncnn23)cc1`, the growth inhibition turned out to be 5.05%.

Staying with this test, now noted: 5 µM; minimal medium (MM); 72 h.
`CN1CCN(S(=O)(=O)c2ccc(-c3ccc4c(Nc5ccc6nn[nH]c6c5)ccnc4c3)cc2)CC1` came in with a growth inhibition of 95.1%.

Molecule `Nc1nccc2ccc(-c3ccc4nccn4c3)cc12` showed a growth inhibition of 88.2%.

As to `Cc1ccc(S(=O)(=O)n2cc(-c3ccnc(N)c3)c3cc(Br)cnc32)cc1`, the growth inhibition turned out to be 95.2%.

In the case of `CC[C@@H]([C@H](C)O)n1ncn(-c2ccc(N3CCN(c4ccc(OC[C@@H]5CO[C@@](Cn6cncn6)(c6ccc(F)cc6F)C5)cc4)CC3)cc2)c1=O`, the growth inhibition worked out at 83.4%.

In the case of `NC(=O)c1cc(Br)ccc1OCCOc1ccccc1`, the growth inhibition was < 0%.

For `CC1=Nc2ccc(Cl)cc2C(O)(c2ccc(C)cc2)N1CCN1CCCCC1` (stereo unspecified), the growth inhibition worked out at 86.9%.

For `O=C(c1[nH]nc2c1CCCC2)N1CCN(Cc2ccc3c(c2)OCO3)CC1`, the growth inhibition was < 0%.

In the case of `CS(=O)(=O)Cc1nc2ccccc2oc1=O`, the growth inhibition was < 0%.

Consider `CC(=O)OCC1OC([S-])C(OC(C)=O)C(OC(C)=O)C1OC(C)=O.CCP(CC)CC.[Au+]` (stereo unspecified), for which the growth inhibition was 91.7%.

With `Cc1ncc(-c2ccnc(Nc3ccc(S(C)(=O)=O)cc3)n2)n1C(C)C`, the growth inhibition turned out to be 45.6%.

As for `NCCC(O)C(=O)N[C@@H]1C[C@H](N)[C@@H](OC2O[C@H](CN)[C@@H](O)[C@H](O)[C@H]2O)[C@H](O)C1OC1O[C@H](CO)[C@@H](O)[C@H](N)[C@H]1O` (stereo partly specified), the growth inhibition is < 0%.

For `COC(=O)Nc1nc2cc(C(=O)c3ccccc3)ccc2[nH]1`, the growth inhibition is < 0%.

`COc1ccc(-c2nnc3ccc(-c4cccc(C(C)C)c4)cn23)cc1OC`: the growth inhibition is < 0%.

In the case of `CN(C(=O)c1cc2c(-c3cncnc3)cccc2[nH]1)c1ccccc1`, the growth inhibition is 94.3%.

As for `Cc1noc(C)c1COc1cccc(C(=O)N=c2[nH]cccc2C)c1`, the growth inhibition is < 0%.

In turn, `O=C(NC1CC1)c1ccc(N2CCOc3ccc(Cl)cc32)s1` yielded a growth inhibition of 91.5%.

With `N#CCN(CCCCN1CCN(c2ccc(F)cc2)CC1)C(=O)OCc1ccccc1`, the growth inhibition came to 18.1%.

Consider `O=C(Nc1nnc(S)s1)c1cc(Br)ccc1Cl`, for which the growth inhibition is < 0%.

As for `O=C(NC1CCCCC1)N1CCN(Cc2ccc3c(c2)OCO3)CC1`, the growth inhibition is < 0%.

Turning to `COc1cc(Br)cc2cc(C(=O)Nc3cccc(C(F)(F)F)c3)c(=O)oc12`, the growth inhibition is < 0%.

As to `Cc1c[nH]c(CCNC(=O)c2cc(-c3ccc(Cl)cc3)cs2)n1`, the growth inhibition was found to be 94.7%.

Turning to `COc1cc(OC)cc(C(=O)NCC2Cc3cc(Cl)cc(-c4ccncc4)c3O2)c1` (stereo unspecified), the growth inhibition was 91.9%.

On to `CC(=O)N1CCc2cc3nc(C)cc(C)c3cc21`, for which the growth inhibition was < 0%.

In turn, `Cc1cc(C(=O)Nc2ccc(-c3ccccc3)cc2)no1` showed a growth inhibition of 94%.

For the molecule `CC(=O)NC[C@@H]1CN(c2ccc(N3CCOCC3)c(F)c2)C(=O)O1`, the growth inhibition is < 0%.

`CS(=O)(=O)N1CCC(Cn2nc(Cc3cccc4ccccc34)c3c(N)ncnc32)CC1` yielded a growth inhibition of 17.6%.

The molecule `COc1ccc(-c2nc(-c3cccc(NC(=O)Cc4ccc(F)cc4)c3)no2)cc1OC` registered a growth inhibition of 80.9%.

As to `Cc1nn(C(=O)Nc2cccc(C(F)(F)F)c2)c(C)c1Sc1ncccn1`, the growth inhibition worked out at 39.2%.

`O=C1[C@@H](Oc2ccccc2)[C@@H](c2ccc(Cl)cc2)N1CCn1cnc2c(NCc3ccccc3)ncnc21` had a growth inhibition of 7.4%.

`CC(C(=O)N1CCCC1)N1CCN(S(=O)(=O)c2ccc(C(C)(C)C)cc2)CC1` (stereo unspecified): the growth inhibition came to 33.4%.

As for `NC(=O)c1cc(-c2ccsc2)ccc1OCCOc1ccccc1`, the growth inhibition was < 0%.

As for `CC(=O)NCC1CN(c2ccc(-c3ccc(CNCc4cn[nH]n4)cc3)c(F)c2)C(=O)O1` (stereo unspecified), the growth inhibition was < 0%.

Take `Nc1cccnc1Nc1ccc(Cl)cc1`: the growth inhibition was 19.2%.

Turning to `Cc1ccc(C(=O)Nc2ccc(S(=O)(=O)O)c3cc(S(=O)(=O)O)cc(S(=O)(=O)O)c23)cc1NC(=O)c1cccc(NC(=O)Nc2cccc(C(=O)Nc3cc(C(=O)Nc4ccc(S(=O)(=O)O)c5cc(S(=O)(=O)O)cc(S(=O)(=O)O)c45)ccc3C)c2)c1`, the growth inhibition was determined as 12.6%.

As for `COc1ccc(-c2nn(C(C)C)c3ncnc(N)c23)cc1OC`, the growth inhibition was 90.9%.

Molecule `O=C(CN1CCOCC1)Nc1ccc2ncnc(Nc3ccc(OCc4cccc(F)c4)c(Cl)c3)c2c1` gave a growth inhibition of 91.9%.

The molecule `c1ccc(Oc2ccc(-c3cc(CN4CCOCC4)[nH]n3)cc2)cc1` came in with a growth inhibition of 11.1%.

In the case of `Clc1ccc(CCNc2cc(-c3ccccc3)nc3ncnn23)cc1`, the growth inhibition is < 0%.
